HCV inh – qHTS Assay for Inhibitors of Hepatitis C Virus (HCV); Huh7.5.1 HCVcc-Cre infection, luciferase reporter, 44 h; Potency, µM (doses to about 41.8 µM), most hits filed as inhibitors; actives 3.4% (n = 340,000); AID 651820, 2012
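HCVcc-Cre virus at an moi near 0.5 was added right after compound to cells cultured 4 h from seeding (1,000 cells/well). Luciferase activity was determined 44 h later, 15 min after substrate addition at RT.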
RE007 growth inh – qHTS Assay for Inhibitors of the HIV-1 protein Vpr. S. pombe RE007 Vpr strain, BacTiter-Glo ATP luminescence, 24 h. Potency, µM (series often up to 92.2 µM), actives largely listed as inhibitors. actives 0.21% (n = 360,000). AID 651644, 2012; active = well fitted falling curve with a large enough effect; inconclusive = small, poorly fitted or top-dose-only effect; inactive = no such curve, though single readings can be large or run the other way; also: nearly all actives have a fitted effect of over 50% in size
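Fission yeast strain RE007, carrying one chromosomally integrated HIV-1 vpr copy, was seeded at OD 0.01 in PMG+AL medium with 23 nL pinned compound. After 24 h at 30 °C and 99% humidity, viability was read by BacTiter-Glo luminescence.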
Marburg entry inh – qHTS for inhibitors of binding or entry into cells for Marburg Virus. actives 1.8% (n = 300,000). Marburg virus pseudotyped entry inhibition, cell reporter. Potency, µM (highest dose often 37.8 µM), hits mostly inhibitors. AID 540276, 2011; calls by dose curve; tested in HEK293 cells
Sm TGR block – qHTS Assay for the Inhibitors of Schistosoma Mansoni Peroxiredoxins; actives 3% (n = 360,000); Schistosoma mansoni thioredoxin glutathione reductase (TGR), Q962Y6; purified TGR, DTNB reduction, TNB absorbance 405 nm; Potency, µM (doses to about 114 µM), actives largely listed as inhibitors; also: nearly all actives have a fitted effect of over 60% in size
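Kinetic colorimetric format: TGR-catalysed, NADPH-driven DTNB reduction monitored via TNB absorbance. Enzyme dispensed at 20 nM; compound exposure 15 min at room temperature before reaction start.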
FMDV inh – High Throughput Screening for Foot and Mouth Disease Virus Antivirals; FMDV antiviral cell-based qHTS; Potency, µM (doses to about 57.9 µM), most hits filed as inhibitors; actives 1.2% (n = 410,000); calls by dose curve; tested in HEK293T cells; also: read-out not given here; nearly all actives have a fitted effect of over 45% in size
LASV entry inh – qHTS for Inhibitors of binding or entry into cells for Lassa Virus | AID 540256, 2011 | actives 1.2% (n = 300,000) | Lassa virus pseudotype entry inhibition, cell reporter | Potency, µM (doses to about 37.9 µM), actives largely listed as inhibitors; calls by dose curve; tested in HEK293 cells; also: nearly all actives have a fitted effect of over 50% in size
Hits are given with their value; . = inactive; ? = inconclusive; / = no result given; ! = repeats disagree; [ ] = remark or other dose. The list is not random: actives were taken first. Their share in the collection is about 7.2%. Unless noted, calls follow the shape of the dose curve; as a rule, active = well fitted curve in the direction sought with a large enough effect; inconclusive = small, poorly fitted or top-dose-only effect, or another doubt; inactive = no such curve, though single readings can be large; an effect the other way counts as inactive or inconclusive.

SMILES	HCV inh	RE007 growth inh	Marburg entry inh	Sm TGR block	FMDV inh	LASV entry inh
CC1Cc2cc(S(=O)(=O)N3CCC(C(=O)Nc4ccccn4)CC3)ccc2N1C(=O)C1CCC1 (configuration not stated)	7.94µM	.	?	.	?	?
Cc1ccc(-c2nn(-c3ccccc3)cc2CNCc2ccccc2)cc1	11µM	.	?	/	.	?
Cc1ccc2nc(N/N=C/c3ccccc3C#N)nc(-c3ccccc3)c2c1	?	.	12.6µM	.	.	?
CCCN1CCC2(CC1)NC(C(=O)O)Cc1c2[nH]c2ccccc12 (configuration not stated)	.	.	/	25µM	.	/
COc1ccc(-c2cnc(C)o2)cc1S(=O)(=O)Nc1ccc(NC(C)=O)cc1	/	/	/	.	.	?
CCN1c2ccccc2-c2nc(SCC(=O)Nc3cccc(C(F)(F)F)c3)ncc2S1(=O)=O	/	/	/	.	?	.
CN(C)c1ccc(CNC(=O)c2cnc3sc(N4CCCCCC4)nn3c2=O)cc1	/	/	/	.	.	?
O=C1[C@@H]2[C@H]3[C@H](O)[C@H](O)CC(=NOC[C@@H](O)COCc4ccco4)[C@H]3CC[C@H]2C(=O)N1c1ccc(F)cc1F	/	/	.	/	/	/
COc1ccc(CN(C)Cc2nc(Cc3cccc(F)c3)no2)c2cccnc12	10µM	.	?	.	10µM	?
c1ccc(C(c2ccccn2)c2ccccn2)cc1	.	.	.	.	.	.
O=C(Nc1ccc(F)cc1F)c1cccc2c1C(=O)N(C1CCCCC1)C2	/	/	.	.	.	?
Cc1ccc2nc(C)c3c(c2c1)OC(C(C)(Cl)Br)C3 (configuration not stated)	7.08µM	.	.	.	?	?
COCCOc1ccc(C(F)(F)F)cc1NC(=O)COC(=O)c1cc([N+](=O)[O-])ccc1N1CCOCC1	?	.	13µM	.	.	?
Cc1cccc(C)c1OC(=O)CSc1nnc(CNC(=O)c2ccccc2)o1	/	/	.	.	.	.
COc1ccccc1C=NN=C(NN=Cc1ccccc1OC)NN=Cc1ccccc1OC	13µM	.	?	/	?	13µM
O=c1c2ccccc2c(-c2ccc(O)cc2)nn1-c1cccc(C(F)(F)F)c1	?	/	?	.	40µM	?
N/N=C/C(=N\Nc1ccc(Cl)cc1)C(=O)c1ccncc1	22.4µM	.	?	.	?	?
CN(C(=O)CSc1nc2ccc(NC(=O)c3ccccc3F)cc2s1)c1ccccc1	/	/	?	.	40µM	?
Cc1cccc(N2C(=O)NC(=O)/C(=C/c3cc4c(cc3[N+](=O)[O-])OCO4)C2=O)c1	.	.	.	2.2µM	?	.
Cc1nn2c(N3CCN(CCO)CC3)c3c(nc2c1-c1ccccc1)CCCC3	.	.	?	.	.	.
COc1ccccc1CNc1nc2nc(C)c(Cl)c(C)n2n1	/	/	?	.	.	.
CC1=C/C(=N\OS(=O)(=O)c2ccccc2)C(C)=CC1=O	?	35.5µM	?	44.7µM	4.47µM	?
Cc1cccc(CS(=O)(=O)Cc2ccc(C(=O)NC(C)c3ccccc3)o2)c1 (configuration not stated)	?	.	/	?	.	.
CCC(C)N1C(=O)/C(=C/c2ccc3c(c2)CCN3CCCCl)C(=O)NC1=S (configuration not stated)	.	.	.	?	32µM	?
CCc1cccc(C)c1Nc1c(-c2cccs2)nc2nc(C)cc(C)n12	/	/	.	.	.	.
SMILES	HCV inh	RE007 growth inh	Marburg entry inh	Sm TGR block	FMDV inh	LASV entry inh
Cc1cccc(OCCOc2ccccc2C=C(C#N)C#N)c1	.	.	?	2.5µM	.	.
Cc1noc(C)c1S(=O)(=O)Nc1ccc2c(c1)C(=O)N([C@H](C)CO)C[C@H](C)[C@@H](CN(C)C(=O)NC(C)C)O2	?	.	/	/	.	/
CCc1nc2nc(C)cc(Nc3cc(Cl)ccc3OC)n2n1	/	/	.	.	.	.
CCOc1ccccc1-n1c(SCC(=O)Nc2ccc(CC)cc2)nc2n[nH]c(C)c2c1=N	.	.	?	.	.	10µM
CC1CCC(NC(=O)c2ccc3c(c2)N(Cc2cccc(F)c2)C(=O)c2ccccc2S3)CC1 (configuration not stated)	/	/	/	.	.	.
CC(=O)NCCNc1ncnc2ccc(-c3cccc(NS(C)(=O)=O)c3)cc12	/	/	/	/	.	/
O=S(=O)(Nc1cccc(-c2cn3cccnc3n2)c1)c1ccc(-c2ccccc2)cc1	4.5µM	.	.	.	.	.
O=C(CCCc1nc(-c2ccc(Cl)cc2)no1)NC1CCCCC1	7.1µM	.	?	.	?	?
O=C(CNc1cccc(S(=O)(=O)N2CCCC2)c1)Nc1ccc(C(F)(F)F)cc1	10µM	.	?	.	.	?
COc1ccc(CC(=O)N2CCc3cc(OC)c(OC)cc3C2COc2ccc(F)cc2)cc1 (configuration not stated)	/	/	/	.	.	?
Cc1ccccc1NC(=O)CN1C(=O)NC2(CCc3ccccc32)C1=O (configuration not stated)	.	.	/	.	.	/
CN(C(=O)COC(=O)c1c2c(nc3ccccc13)/C(=C/c1cccc([N+](=O)[O-])c1)CCC2)C1CCS(=O)(=O)C1 (configuration not stated)	1.78µM	.	?	.	.	?
CC(C)N1CCN(C(=O)c2cnn(-c3nccc(-c4ccc5c(c4)OCO5)n3)c2-c2ccco2)CC1	/	/	/	/	.	/
COc1ccc(C(=O)Nc2sc3c(c2C#N)CCN(C(C)=O)C3)cc1	.	.	?	.	.	?
Cc1cccc(-n2ncc3c2CCCC3NC(=O)CN2CCOC2=O)c1C (configuration not stated)	.	.	/	.	.	/
Cc1cc(F)ccc1NC(=O)CN(C)S(=O)(=O)c1ccc(C(=O)N2CCOCC2)s1	/	/	/	.	?	.
COc1ccc(CCn2c3c(c(=O)[nH]c2=O)C(NC(=O)c2ccccc2F)(C(F)(F)F)C(=O)N3)cc1OC (configuration not stated)	/	/	.	.	.	.
COc1cccc(CNC(=O)c2cc(=O)[nH]c3ccc(S(=O)(=O)N4CCCC4)cc23)c1	/	/	.	.	.	.
Cc1cc(Nc2cccc(Cl)c2)nc(N2CCOCC2)n1	?	.	?	.	.	.
COC(=O)[C@@H]1[C@@H](c2cccc(C(F)(F)F)c2)NC(=O)N(Cc2ccccc2)[C@@H]1C	/	/	.	/	/	/
Cc1c(C#N)c(NC(=O)CCl)n(Cc2ccc(F)cc2)c1C	?	.	/	4.5µM	13µM	/
Cn1c(Oc2ccc(F)cc2)c(C=O)c2ccccc21	.	.	?	.	?	.
COC(=O)C1=C(c2ccc(OCc3ccccc3)cc2)C[C@@H]2CC[C@H]1N2C(=O)NCc1ccc(OC)c(OC)c1	10µM	.	/	.	?	/
CC(=O)Nc1ccccc1-c1nc(CNC(=O)c2cccc(F)c2)c(C)o1	/	/	/	/	.	/
COc1cccc(C2(CC(=O)N3CCC(c4nc5ccc(F)cc5[nH]4)CC3)CC(=O)N(C)C2=O)c1 (configuration not stated)	/	/	/	/	.	/
COc1ccc(/C=C/C(=O)Nc2ccc(C)c(S(=O)(=O)N3CCOCC3)c2)cc1	2.8µM	.	/	/	?	/
O=S(=O)(c1ccccc1)N1CCN(c2ccnc3cc(Cl)ccc23)CC1	?	.	?	/	25.1µM	?
CN(C)c1nc(SCc2ccccc2)nc(N2CCOCC2)n1	?	.	.	.	.	.

Source: PubChem BioAssay
